Among the data in PubChem BioAssay (NCI) are growth values, retold here.

Compounds without any hit were thinned out: in the full panel of roughly 83,000, 20% have a hit.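 Cell lines were cultured in 96-well plates, exposed to a single compound concentration, and assessed for percent growth 48 hours later.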 A number with no mark means an inactive call. The source made the active and inactive calls. The calls were made as follows: active = growth percent below 10; inactive = the rest.

Some test systems named below: NCI-H23 lung; NCI-H226 lung; NCI-H322M lung; HOP-62 NSCLC; NCI-H460 lung; HOP-92 NSCLC; NCI-H522 lung; A549/ATCC NSCLC; 786-0 renal; K-562 leukemia; MALME-3M melanoma; MDA-MB-231 breast; RXF 393 renal; SF-268 CNS; SF-295 CNS; SF-539 CNS; UACC-257 melanoma; M14 melanoma; COLO 205 colon; DU-145 prostate.
Holding throughout (assay): NCI-60 one-dose screen, 48 h (100 = growth as untreated, 0 = no growth, -100 = all killed)
Holding throughout (settings): 10 µM

Consider `CN(C)CC1(N)C(=O)NC(=O)NC1=O`, for which the growth was 98.6% in the assay with NCI-H23 lung; 87.7% in the assay on NCI-H226 lung; 104% in the assay with NCI-H322M lung; 98.1% in the assay with HOP-62 NSCLC; 107% in the assay with NCI-H460 lung; 112% in the assay with HOP-92 NSCLC. The growth with NCI-H522 lung is 96.4%; in the assay on A549/ATCC NSCLC it was 94.2%; in the assay with 786-0 renal, 102%; with K-562 leukemia, 99.3%; with MALME-3M melanoma, 108%; in the assay with MDA-MB-231 breast it was 98.7%. Further, the growth in the assay on RXF 393 renal was 101%; in the assay with SF-268 CNS it was 103%; with SF-295 CNS, 98.8%; in the assay with SF-539 CNS, 99%; with UACC-257 melanoma, 87.4%; with M14 melanoma, 102%.
For `CCCCCCCC[N+]12CN3CN(CN(C3)C1)C2`, the growth with NCI-H23 lung was 92%; with NCI-H226 lung it was 98.2%; in the assay on NCI-H322M lung, 84.8%; with HOP-62 NSCLC, 102%; with NCI-H460 lung, 101%; with HOP-92 NSCLC it was 85.9%. Also, the growth is 97.9% in the assay with NCI-H522 lung; 97.8% in the assay on A549/ATCC NSCLC; 89.5% in the assay on 786-0 renal; 104% in the assay on COLO 205 colon; 101% in the assay on DU-145 prostate; 124% in the assay with K-562 leukemia. Besides, the growth was 98% in the assay on MALME-3M melanoma; 105% with RXF 393 renal; 95% in the assay on SF-268 CNS; 95.6% with SF-295 CNS; 92.7% with SF-539 CNS; 98.9% in the assay on UACC-257 melanoma. The growth with M14 melanoma is 89.5%.
Take `[Cl][Sn]([c]1ccccc1)([c]1ccccc1)[c]1ccccc1`: the growth with NCI-H23 lung is -71.6% (active); in the assay on NCI-H226 lung, -62% (active); in the assay with NCI-H322M lung, -89.5% (active); in the assay with HOP-62 NSCLC, -88.4% (active); in the assay with NCI-H460 lung, -66% (active); in the assay on HOP-92 NSCLC, -85.6% (active). The growth in the assay with NCI-H522 lung is -82.2% (active); in the assay with A549/ATCC NSCLC, -93.6% (active); in the assay on 786-0 renal, -93.4% (active); in the assay with COLO 205 colon it was -92.5% (active); in the assay with DU-145 prostate it was -84.3% (active); with K-562 leukemia, 0.0368% (active). Further, the growth in the assay on MALME-3M melanoma is -64% (active); in the assay on RXF 393 renal, -81.5% (active); with SF-268 CNS it was -79.2% (active); in the assay on SF-295 CNS, -62.1% (active); in the assay on SF-539 CNS, -89.5% (active); in the assay with UACC-257 melanoma, -93.9% (active). Further, the growth with M14 melanoma is -76% (active).
On to `O=C1C=Cc2ccccc2C1=O`, for which the growth with NCI-H23 lung is 73.5%; in the assay on NCI-H226 lung it was 100%; with NCI-H322M lung it was 100%; in the assay on HOP-62 NSCLC, 73%; in the assay with NCI-H460 lung it was 78.7%; in the assay with HOP-92 NSCLC it was 93.7%. For the same compound, the growth was 47.2% in the assay with NCI-H522 lung; 97.9% in the assay on A549/ATCC NSCLC; 110% in the assay on 786-0 renal; 117% in the assay on COLO 205 colon; 45.9% with DU-145 prostate; 38.6% in the assay with K-562 leukemia. Also, the growth in the assay on MALME-3M melanoma was 52.7%; in the assay on MDA-MB-231 breast, 67.1%; in the assay on RXF 393 renal, 46.5%; in the assay on SF-268 CNS, 87.8%; in the assay with SF-295 CNS, 94%; in the assay with SF-539 CNS it was 76.7%. In addition, the growth with UACC-257 melanoma was 75.9%; with M14 melanoma, 39.4%.
`CC12OOC(c3ccccc31)c1c2ccc2ccccc12` (stereo unspecified): the growth is 32.7% in the assay on NCI-H23 lung; 86.7% in the assay with NCI-H226 lung; 76.8% in the assay with NCI-H322M lung; 73.3% with HOP-62 NSCLC; -63.2% (active) in the assay on NCI-H460 lung; -61.9% (active) in the assay with HOP-92 NSCLC. Further, the growth in the assay on NCI-H522 lung is -91.2% (active); in the assay with A549/ATCC NSCLC it was 65.4%; with 786-0 renal it was 66.1%; in the assay on COLO 205 colon, -65.4% (active); in the assay on DU-145 prostate it was -95.3% (active); with K-562 leukemia, -82.8% (active). Besides, the growth is -88.4% (active) in the assay with MALME-3M melanoma; 49.7% with MDA-MB-231 breast; 67.3% in the assay on RXF 393 renal; 43.1% in the assay with SF-268 CNS; 82.5% in the assay with SF-295 CNS; 83% in the assay on SF-539 CNS. Also, the growth in the assay with UACC-257 melanoma is -17% (active); with M14 melanoma, -7.71% (active).
With `CC[C@@H](C)[C@@H]1NC(=O)C(NC(=O)C(CC(C)C)N(C)C(=O)C2CCCN2C(=O)C(C)O)C(C)OC(=O)C(Cc2ccc(OC)cc2)N(C)C(=O)C2CCCN2C(=O)C(CC(C)C)NC(=O)C(C)C(=O)C(C(C)C)OC(=O)C[C@H]1O` (stereo partly specified), the growth is -46.2% (active) in the assay on NCI-H23 lung; -58.9% (active) with NCI-H226 lung; -16.5% (active) with NCI-H322M lung; -42.9% (active) in the assay with HOP-62 NSCLC; -49.7% (active) in the assay on NCI-H460 lung; -41.9% (active) in the assay on HOP-92 NSCLC. Moreover, the growth with NCI-H522 lung was -43.2% (active); in the assay on A549/ATCC NSCLC, -80.2% (active); in the assay with 786-0 renal it was -37.9% (active); with COLO 205 colon it was -69.5% (active); in the assay with DU-145 prostate, -40.7% (active); with K-562 leukemia it was -27% (active). The growth in the assay with MALME-3M melanoma was -87.2% (active); in the assay on MDA-MB-231 breast it was -55.6% (active); with RXF 393 renal it was -66.2% (active); in the assay with SF-268 CNS it was -49.4% (active); with SF-295 CNS, -31% (active); in the assay with SF-539 CNS, -70.1% (active). For the same compound, the growth is -50.8% (active) in the assay on UACC-257 melanoma and -80.1% (active) in the assay on M14 melanoma.
In the case of `O=C(O)c1cc(Cc2ccc(O)c(C(=O)O)c2)ccc1O` (tested in a mixture with another compound), the growth with NCI-H23 lung was 87.6%; with NCI-H226 lung, 88.7%; with NCI-H322M lung, 87%; in the assay with HOP-62 NSCLC, 79.3%; with NCI-H460 lung, 65.9%; in the assay on HOP-92 NSCLC, -49.4% (active). Also, the growth with NCI-H522 lung was -49.9% (active); in the assay with A549/ATCC NSCLC, 79.9%; with 786-0 renal it was 78%; in the assay on COLO 205 colon, 42.4%; in the assay with DU-145 prostate it was 83%; in the assay on K-562 leukemia, 68.5%. Moreover, the growth in the assay with MALME-3M melanoma is 89.6%; with MDA-MB-231 breast, 66.8%; in the assay with RXF 393 renal, 39.6%; with SF-268 CNS, 76.9%; in the assay on SF-295 CNS it was 13.3%; in the assay on SF-539 CNS, 79.2%. The growth in the assay on UACC-257 melanoma was 60.5%; in the assay on M14 melanoma, 80.5%.
